Unmarked numbers belong to inactive results. Results filed as inconclusive are left out. Where a call stands in place of a potency, no number is given. The source made the active and inactive calls. Unless noted, the call rests on the fitted dose curve; in most records, active means well fitted curve in the direction sought with a large enough effect in the repeat runs; inconclusive means weak or mixed curves; inactive means no such curve, though single readings can be large; an effect the other way counts as inactive or inconclusive.
Legend:
[1] = A CellTox Green Cytotoxicity Assay to monitor cytotoxicity in HepG2 cells - 0 hour (AID 1224882); further: nearly all actives have a fitted effect of over 35% in size
Outline: (§1)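 Measurements at 0, 8, 16, 24, 32 and 40 h of treatment captured CellTox Green fluorescence in HepG2 cells that had been co-plated with reagent and preincubated 5 h at 37 C/5% CO2.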

[2] = A CellTox Green Cytotoxicity Assay to monitor cytotoxicity in HepG2 cells - 32 hour (AID 1224883); further: nearly all actives have a fitted effect of over 50% in size
Outline: as §1

[3] = qHTS RealTime-Glo MT Cell Viability Assay in HepG2 cells - 16 hour (AID 1224885); further: nearly all actives have a fitted effect of over 50% in size
Outline: (§2)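 HepG2 suspension premixed with RealTime-Glo reagents is plated at 600 cells per well and left 5 h at 37 C/5% CO2. Compounds in DMSO then go in, and bioluminescence reflecting viable cell number is recorded over 40 h.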

[4] = A CellTox Green Cytotoxicity Assay to monitor cytotoxicity in HEK293 cells - 16 hour (AID 1224888); further: nearly all actives have a fitted effect of over 35% in size
Outline: (§3)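 Tox21 screen in HEK293: membrane-impermeant cyanine dye fluoresces on binding dead-cell DNA; compound pinned 5 h post-seeding, plates held at 37 C, signal read repeatedly through 40 h.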

[5] = qHTS RealTime-Glo MT Cell Viability Assay in HepG2 cells - 0 hour (AID 1224889); further: nearly all actives have a fitted effect of over 50% in size
Outline: as §2

[6] = A CellTox Green Cytotoxicity Assay to monitor cytotoxicity in HepG2 cells - 8 hour (AID 1224890); further: nearly all actives have a fitted effect of over 45% in size
Outline: as §1

[7] = qHTS assay to identify small molecule antagonists of the estrogen receptor alpha (ER-alpha) signaling pathway using the BG1 cell line in the presence of 0.1 nM 17-beta-estradiol - cell viability counter screen (AID 1259241); further: nearly all actives have a fitted effect of over 40% in size
Outline: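 Following 5 days in phenol red-free medium with charcoal-stripped serum, VM7Luc4E2 cells received test compounds alongside 0.1 nM 17beta-estradiol (final) at 37C for 22 hr. Live cells were then quantified via protease-substrate fluorescence.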

[8] = qHTS assay to identify small molecule antagonists of the androgen receptor (AR) signaling pathway using the MDA cell line in the presence of 0.5 nM R1881 - cell viability counter screen (AID 1259242); further: nearly all actives have a fitted effect of over 45% in size
Outline: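 Concentration-response screen of compounds for toxicity in MDA-kb2 reporter cells: 16 hr at 37C with 0.5 nM R1881, endpoint live-cell protease fluorescence measured in the reporter wells.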

[9] = qHTS assay to identify small molecule HDAC inhibitors (AID 1259364); further: potency means the concentration at half of the fitted maximal effect;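 further: wild-type HCT-116 cells with endogenous class I/II HDAC activity; nearly all actives have a fitted effect of over 45% in size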; on activity change, negative = inhibition: top concentration of the series differs between compounds
Outline: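 Screening used wild-type human colon HCT-116 cells incubated overnight, dosed with compounds for 2 hours, and assayed with a homogeneous luminogenic HDAC I/II reagent for 30 minutes at room temperature.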

[10] = qHTS assay to identify small molecule HDAC inhibitors - cell viability counter screen (AID 1259365); further: series mostly up to about 92 µM; nearly all actives have a fitted effect of over 50% in size
Outline: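 HCT-116 wild-type, overnight attachment; 2hr drug exposure, 37C; CellTiter-Glo luminescent ATP readout after 30min RT.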

[11] = qHTS assay to identify small molecule agonists of the sonic hedgehog signaling (Shh) pathway (AID 1259368; calls by dose curve;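 further: NIH/3T3-derived 3T3Gli1-Luc cells carrying a stable Gli1-driven firefly luciferase reporter; series mostly up to about 92 µM; nearly all actives have a fitted effect of over 15% in size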)
Outline: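 Hedgehog pathway agonism scored by increased firefly luciferase luminescence in 3T3Gli1-Luc cells treated 24 hr at 37 C; detection used a 30 min room-temperature reagent incubation.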

[12] = A CellTox Green Cytotoxicity Assay to monitor cytotoxicity in HEK293 cells - 8 hour (AID 1224884); further: nearly all actives have a fitted effect of over 35% in size
Outline: as §3

[13] = qHTS RealTime-Glo MT Cell Viability Assay in HEK293 cells - 24 hour (AID 1224886); further: nearly all actives have a fitted effect of over 50% in size; further: potency means the concentration at half of the fitted maximal effect; on activity change, negative = cytotoxicity: top concentration of the series differs between compounds
Outline: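 Reads taken at 0, 8, 16, 24, 32 and 40 h from the same wells. HEK293 cells (600/well) carried RealTime-Glo reagents from seeding, with compound added after a 5 h settle at 37 C.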

[14] = qHTS RealTime-Glo MT Cell Viability Assay in HEK293 cells - 8 hour (AID 1224887); further: nearly all actives have a fitted effect of over 50% in size; further: potency means the concentration at half of the fitted maximal effect; on activity change, negative = cytotoxicity: top concentration of the series differs between compounds
Outline: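 HEK293 + NanoLuc + prosubstrate, 600 cells/well; 5 h, 37 C/5% CO2; compound 23 nL in DMSO by pintool; 37 C; luminescence read at 0, 8, 16, 24, 32 and 40 h time points.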

[15] = molecular target: Estrogen receptor (Homo sapiens) (UniProt P03372); test: qHTS assay to identify small molecule antagonists of the estrogen receptor alpha (ER-alpha) signaling pathway using the BG1 cell line in the presence of 0.1 nM 17-beta-estradiol (AID 1259244); further: nearly all actives have a fitted effect of over 50% in size
Estrogen receptor (Homo sapiens), sequence (P03372 whole entry, looked up): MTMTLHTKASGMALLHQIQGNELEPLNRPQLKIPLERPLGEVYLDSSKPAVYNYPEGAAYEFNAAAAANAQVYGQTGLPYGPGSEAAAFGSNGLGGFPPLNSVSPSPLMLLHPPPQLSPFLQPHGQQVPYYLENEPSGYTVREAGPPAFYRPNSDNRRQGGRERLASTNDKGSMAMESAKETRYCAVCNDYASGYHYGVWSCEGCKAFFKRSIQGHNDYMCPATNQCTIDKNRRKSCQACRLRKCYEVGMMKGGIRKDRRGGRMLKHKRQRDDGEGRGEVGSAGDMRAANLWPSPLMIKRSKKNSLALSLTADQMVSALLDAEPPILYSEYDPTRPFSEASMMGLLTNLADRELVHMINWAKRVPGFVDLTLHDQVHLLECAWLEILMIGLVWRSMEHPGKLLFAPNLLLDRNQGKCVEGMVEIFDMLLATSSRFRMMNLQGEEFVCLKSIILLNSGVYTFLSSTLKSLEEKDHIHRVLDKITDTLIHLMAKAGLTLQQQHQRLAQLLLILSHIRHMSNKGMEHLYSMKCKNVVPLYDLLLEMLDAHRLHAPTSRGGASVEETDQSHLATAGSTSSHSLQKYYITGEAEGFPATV
Outline: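 Compounds were tested against 0.1 nM (final) 17beta-estradiol in VM7Luc4E2 cells, which express full-length ER-alpha and an ERE-luciferase reporter; luminescence was recorded following 22 h exposure.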

[16] = qHTS assay to identify small molecule agonists of the sonic hedgehog signaling (Shh) pathway - cell viability counter screen (AID 1259366); further: nearly all actives have a fitted effect of over 50% in size; further: potency means the concentration at half of the fitted maximal effect
Outline: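 Compounds in DMSO were pin-transferred onto 3T3 Gli1-Luc cells that had settled 4hr; plates then stood 24hr at 37C and 5% CO2. One hour before the end, CellTiter-Fluor was added and fluorescence recorded.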

[17] = qHTS assay to identify small molecule antagonists of the sonic hedgehog signaling (Shh) pathway - cell viability counter screen (AID 1259367); further: nearly all actives have a fitted effect of over 55% in size
Outline: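 CellTiter-Fluor signal in conditioned medium-stimulated 3T3 Gli1-Luc cells, 23 hr compound exposure, 37C.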

[18] = qHTS assay to identify small molecule antagonists of the sonic hedgehog signaling (Shh) pathway (AID 1259369; calls by dose curve; further: nearly all actives have a fitted effect of over 45% in size; further: potency means the concentration at half of the fitted maximal effect)
Outline: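 NIH/3T3 stable Gli1-Luc clone, 2,000 cells/well, 4hr settle; cpd + conditioned medium 24hr; Luc reagent 30min RT; luminescence.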

[19] = qHTS assay to identify small molecule phospholipidosis (PLD) inducers (AID 1259344; active means well fitted curve in the direction sought with a large enough effect; an effect the other way counts as inactive or inconclusive)
Outline: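 Accumulated phospholipid, stained red by LipidTOX during 24 h compound treatment of HepG2 cells at 37 C, is quantified from images as pit number and intensity, normalised per cell using Hoechst-stained nuclei.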

[20] = molecular target: Androgen receptor (Homo sapiens) (UniProt P10275); test: qHTS assay to identify small molecule antagonists of the androgen receptor (AR) signaling pathway using the MDA cell line in the presence of 0.5 nM R1881 (AID 1259243); further: nearly all actives have a fitted effect of over 50% in size
Androgen receptor (Homo sapiens), sequence (P10275 whole entry, looked up): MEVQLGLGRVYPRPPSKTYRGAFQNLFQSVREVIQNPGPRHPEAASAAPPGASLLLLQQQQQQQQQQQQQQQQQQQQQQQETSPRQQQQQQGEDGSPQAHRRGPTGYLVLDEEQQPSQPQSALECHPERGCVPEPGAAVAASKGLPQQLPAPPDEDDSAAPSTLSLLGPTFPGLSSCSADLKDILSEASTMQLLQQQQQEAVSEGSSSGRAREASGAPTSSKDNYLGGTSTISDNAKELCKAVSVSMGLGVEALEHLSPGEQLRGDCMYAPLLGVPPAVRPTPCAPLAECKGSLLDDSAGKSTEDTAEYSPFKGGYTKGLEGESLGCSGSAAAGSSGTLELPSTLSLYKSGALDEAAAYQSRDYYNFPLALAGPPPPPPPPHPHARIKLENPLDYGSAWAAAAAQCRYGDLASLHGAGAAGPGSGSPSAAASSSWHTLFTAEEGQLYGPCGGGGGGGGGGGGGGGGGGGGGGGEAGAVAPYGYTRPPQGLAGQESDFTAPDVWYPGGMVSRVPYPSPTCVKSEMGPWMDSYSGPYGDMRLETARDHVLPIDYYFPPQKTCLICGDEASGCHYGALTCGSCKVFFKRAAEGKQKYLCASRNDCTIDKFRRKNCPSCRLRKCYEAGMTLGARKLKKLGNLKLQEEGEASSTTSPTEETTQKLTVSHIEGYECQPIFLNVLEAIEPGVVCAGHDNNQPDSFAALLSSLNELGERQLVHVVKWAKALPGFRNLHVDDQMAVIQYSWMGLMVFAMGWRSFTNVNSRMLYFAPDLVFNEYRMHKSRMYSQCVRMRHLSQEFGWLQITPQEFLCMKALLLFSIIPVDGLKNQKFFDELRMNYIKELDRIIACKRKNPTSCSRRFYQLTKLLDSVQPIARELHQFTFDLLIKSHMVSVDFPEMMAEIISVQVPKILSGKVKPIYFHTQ
Outline: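 With R1881 held at 0.5 nM (final), compound effects on MMTV-luciferase expression in MDA-kb2 cells were scored by luminescence after a 16 hr, 37C incubation.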

C[C@]12C(=O)OC(=O)[C@H]1[C@H]1C=C[C@@H]2C1
Potency [1]: inactive
Potency [2]: inactive
outcome [3]: inactive
Potency [4]: inactive
Potency [5]: inactive
Potency [6]: inactive
Potency [7]: inactive
outcome [8]: inactive
Potency [9]: inactive
outcome [10]: inactive
Potency [11]: inactive

CN(CCCN1c2ccccc2CCc2ccccc21)CC(=O)c1ccc(Cl)cc1
Potency [1]: inactive
Potency [12]: inactive
Potency [13]: inactive
Potency [14]: inactive
Potency [5]: inactive
Potency [6]: inactive
Potency [7]: inactive
outcome [8]: inactive
Potency [15]: inactive
Potency [9]: inactive
outcome [10]: inactive
Potency [16]: inactive
Potency [17]: inactive
Potency [11]: inactive
Potency [18]: 26.6 µM (active)

CCC(=O)c1ccc2c(c1)N(CCCN(C)C)c1ccccc1S2
Potency [1]: inactive
Potency [12]: inactive
outcome [3]: inactive
Potency [13]: 10.7 µM (active)
Potency [14]: 9.52 µM (active)
Potency [4]: inactive
Potency [6]: inactive
outcome [8]: inactive
Potency [9]: inactive
outcome [10]: inactive
Potency [16]: inactive
Potency [17]: inactive
Potency [11]: inactive
Potency [18]: inactive

CCN(CC)CCNC(=O)COc1ccc(Cl)cc1
Potency [1]: inactive
Potency [12]: inactive
outcome [3]: inactive
Potency [13]: inactive
Potency [14]: inactive
Potency [4]: inactive
Potency [5]: inactive
Potency [6]: inactive
Potency [7]: inactive
outcome [8]: inactive
Potency [15]: inactive
outcome [19]: inactive
Potency [9]: inactive
outcome [10]: inactive
Potency [16]: inactive
Potency [17]: inactive
Potency [18]: inactive

O=Cc1ccc(O)c(O)c1O
Potency [1]: inactive
Potency [12]: inactive
outcome [3]: inactive
Potency [14]: inactive
Potency [5]: inactive
Potency [6]: inactive
Potency [7]: inactive
outcome [8]: inactive
Potency [20]: inactive
Potency [9]: inactive
outcome [10]: inactive
Potency [11]: inactive
Potency [18]: 26.6 µM (active)

Clc1cccc(-c2cc(Cl)cc(Cl)c2)c1
Potency [1]: inactive
outcome [3]: inactive
Potency [13]: inactive
Potency [5]: inactive
Potency [6]: inactive
Potency [7]: inactive
outcome [8]: inactive
Potency [9]: inactive
outcome [10]: inactive
Potency [16]: inactive
Potency [17]: inactive
Potency [11]: inactive
Potency [18]: inactive

Cc1cc(NS(=O)(=O)c2ccc(N)cc2)nc(C)n1
Potency [1]: inactive
Potency [12]: inactive
outcome [3]: inactive
Potency [13]: inactive
Potency [14]: inactive
Potency [4]: inactive
Potency [5]: inactive
Potency [6]: inactive
Potency [7]: inactive
outcome [8]: inactive
Potency [15]: inactive
outcome [19]: inactive
Potency [9]: inactive
outcome [10]: inactive
Potency [16]: inactive
Potency [17]: inactive
Potency [11]: inactive
Potency [18]: inactive

CN(C)C(=O)NC1(c2ccccc2)CCN(CCC[C@]2(c3ccc(Cl)c(Cl)c3)CCCN(C(=O)c3ccccc3)C2)CC1
cytotoxicity [1]: -1.48% [at 15.8 µM]
activity change, negative = cytotoxic [3]: -10.4% [at 15.8 µM]
activity change, negative = cytotoxicity [5]: -2.18% [at 15.8 µM]
cytotoxicity increase [6]: 9.35% [at 15.8 µM]
activity change, negative = cytotoxicity [7]: 3.34% [at 19 µM]
viability change, negative = cytotoxic [8]: -6.41% [at 19 µM]
activity change, negative = inhibition [15]: 3.38% [at 19 µM]
activity change, negative = inhibition [9]: -4.11% [at 19 µM]
activity change, negative = cytotoxicity [10]: -5.58% [at 19 µM]
Potency [16]: 13 µM (active)
activity change, negative = inhibition [18]: -22.9% [at 19 µM]

CCCC1CCC(=O)O1 (configuration not stated)
Potency [1]: inactive
Potency [2]: inactive
Potency [13]: inactive
Potency [5]: inactive
Potency [6]: inactive
Potency [7]: inactive
outcome [8]: inactive
Potency [9]: inactive
outcome [10]: inactive
Potency [16]: inactive
Potency [17]: inactive
Potency [11]: inactive
Potency [18]: inactive

CN1CCN(C2=Nc3ccccc3Oc3ccc(Cl)cc32)CC1
Potency [1]: inactive
Potency [12]: inactive
Potency [13]: inactive
Potency [14]: inactive
Potency [4]: inactive
Potency [5]: inactive
Potency [6]: inactive
Potency [7]: inactive
outcome [8]: inactive
outcome [19]: inactive
Potency [9]: inactive
outcome [10]: inactive
Potency [11]: inactive
Potency [18]: 6.68 µM (active)

COc1ccc2nc(NC(=O)Nc3ccccc3)sc2c1
Potency [1]: inactive
Potency [12]: inactive
Potency [13]: 4.77 µM (active)
Potency [5]: inactive
Potency [6]: inactive
Potency [7]: inactive
outcome [8]: inactive
outcome [19]: inactive
Potency [9]: 3.35 µM (active)
outcome [10]: inactive
Potency [16]: inactive
Potency [17]: inactive
Potency [11]: inactive
Potency [18]: inactive

CCC/C=C/CO
Potency [1]: inactive
Potency [2]: inactive
Potency [13]: inactive
Potency [5]: inactive
Potency [6]: inactive
Potency [7]: inactive
outcome [8]: inactive
Potency [15]: inactive
Potency [9]: inactive
outcome [10]: inactive
Potency [16]: inactive
Potency [17]: inactive
Potency [11]: inactive
Potency [18]: inactive

From PubChem BioAssay (Tox21)
